# Source: PubChem BioAssay (Tox21)
# Values without a mark were called inactive. Records with an inconclusive call do not appear. Entries that show only a call come without a potency. Activity calls are given as the source filed them. Unless noted, the call rests on the fitted dose curve; in most records, active means well fitted curve in the direction sought with a large enough effect in the repeat runs; inconclusive means weak or mixed curves; inactive means no such curve, though single readings can be large; an effect the other way counts as inactive or inconclusive.
# Assays:
# [1] = qHTS assay to identify small molecule antagonists of the androgen receptor (AR) signaling pathway using the MDA cell line in the presence of 0.5 nM R1881 - cell viability counter screen (AID 1259242); further: nearly all actives have a fitted effect of over 45% in size
# In short: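 MDA-kb2 cells (human breast carcinoma, stably carrying MMTV-luciferase reporter) were exposed to compounds with 0.5 nM R1881 (final) for 16 hr at 37C, 0% CO2; viability then read as live-cell protease fluorescence (CellTiter-Fluor, 30 min) in the same wells.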
# [2] = target: Estrogen receptor (Homo sapiens) (UniProt P03372); assay: qHTS assay to identify small molecule antagonists of the estrogen receptor alpha (ER-alpha) signaling pathway using the BG1 cell line in the presence of 0.1 nM 17-beta-estradiol (AID 1259244); further: nearly all actives have a fitted effect of over 50% in size; further: potency means the concentration at half of the fitted maximal effect
# Chain of Estrogen receptor (Homo sapiens) (P03372 whole entry, looked up): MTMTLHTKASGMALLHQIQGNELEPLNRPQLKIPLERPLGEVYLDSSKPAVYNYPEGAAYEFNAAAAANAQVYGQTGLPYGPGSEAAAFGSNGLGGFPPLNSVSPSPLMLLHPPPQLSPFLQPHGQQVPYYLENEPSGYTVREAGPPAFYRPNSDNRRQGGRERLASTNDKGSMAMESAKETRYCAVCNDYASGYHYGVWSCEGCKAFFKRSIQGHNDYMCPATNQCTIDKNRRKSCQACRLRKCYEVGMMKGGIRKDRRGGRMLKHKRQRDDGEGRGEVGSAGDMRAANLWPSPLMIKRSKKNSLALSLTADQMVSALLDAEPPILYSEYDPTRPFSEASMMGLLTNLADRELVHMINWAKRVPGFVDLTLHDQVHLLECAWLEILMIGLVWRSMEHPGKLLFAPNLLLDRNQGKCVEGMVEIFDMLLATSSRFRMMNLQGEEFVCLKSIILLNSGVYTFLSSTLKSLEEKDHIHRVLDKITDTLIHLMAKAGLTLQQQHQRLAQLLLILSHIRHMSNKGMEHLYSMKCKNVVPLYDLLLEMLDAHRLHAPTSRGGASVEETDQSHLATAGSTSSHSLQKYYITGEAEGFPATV
# In short: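 VM7Luc4E2 cells (endogenous full-length ER-alpha, stable 4xERE-luciferase) were grown 5 days in phenol red-free medium with charcoal-stripped FBS, then exposed 22 h at 37C to compounds plus 0.1 nM (final) 17beta-estradiol; ONE-Glo luminescence read-out.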
# [3] = qHTS assay to identify small molecule phospholipidosis (PLD) inducers (AID 1259344; active means well fitted curve in the direction sought with a large enough effect; an effect the other way counts as inactive or inconclusive)
# In short: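 HepG2 cells, 900/well, treated with compound plus LipidTOX Red for 24 h at 37 C; amiodarone positive and DMSO negative controls. Fixed with paraformaldehyde/Hoechst, then high-content imaging scored LipidTOX pit count and integrated intensity per well and per cell.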
# [4] = qHTS assay to identify small molecule HDAC inhibitors (AID 1259364); further: top concentration of the series differs between compounds; nearly all actives have a fitted effect of over 45% in size
# In short: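 Wild-type HCT-116 cells were plated overnight, exposed to compounds for 2 h at 37 °C, then given HDAC-Glo class I/II luminogenic reagent for 30 min at room temperature before luminescence was read.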
# [5] = qHTS assay to identify small molecule HDAC inhibitors - cell viability counter screen (AID 1259365); further: series mostly up to about 92 µM; nearly all actives have a fitted effect of over 50% in size
# In short: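 HCT-116 wild-type, overnight attachment; 2hr drug exposure, 37C; CellTiter-Glo luminescent ATP readout after 30min RT.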
# [6] = qHTS assay to identify small molecule agonists of the sonic hedgehog signaling (Shh) pathway - cell viability counter screen (AID 1259366); further: nearly all actives have a fitted effect of over 50% in size
# In short: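 Compounds in DMSO were pin-transferred onto 3T3 Gli1-Luc cells that had settled 4hr; plates then stood 24hr at 37C and 5% CO2. One hour before the end, CellTiter-Fluor was added and fluorescence recorded.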
# [7] = qHTS assay to identify small molecule agonists of the sonic hedgehog signaling (Shh) pathway (AID 1259368; calls by dose curve; further: series mostly up to about 92 µM; nearly all actives have a fitted effect of over 15% in size)
# In short: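 NIH/3T3-derived 3T3Gli1-Luc cells carrying a stably integrated Gli1 response element–firefly luciferase reporter were plated, left 4 hr at 37 C, then given compounds in DMSO for 24 hr. Luminescence was read 30 min after adding luciferase reagent.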
# [8] = qHTS assay to identify small molecule antagonists of the sonic hedgehog signaling (Shh) pathway (AID 1259369; calls by dose curve; further: nearly all actives have a fitted effect of over 45% in size; further: potency means the concentration at half of the fitted maximal effect)
# In short: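 NIH/3T3-derived 3T3Gli1-Luc cells with stably integrated Gli1-Luc reporter were preincubated 4hr at 37 C, then given compounds in DMSO plus Shh conditioned medium and incubated 24hr. Firefly luciferase luminescence read after 30min reagent at room temperature.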
# [9] = qHTS assay to identify small molecule antagonists of the sonic hedgehog signaling (Shh) pathway - cell viability counter screen (AID 1259367); further: nearly all actives have a fitted effect of over 55% in size; further: potency means the concentration at half of the fitted maximal effect
# In short: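 NIH/3T3-derived Gli1-Luc reporter cells, 2,000/well, plated 4 hr before compound addition, then stimulated with conditioned medium for 24 hr at 37C. Viability measured in the same wells by CellTiter-Fluor fluorescence, reagent added at 23 hr for 1 hr.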
smiles,measurement,setting,value
C[C@H](CCC(=O)O)[C@H]1CC[C@H]2[C@@H]3[C@H](O)C[C@@H]4C[C@H](O)CC[C@]4(C)[C@H]3CC[C@]12C,Potency,[1],inactive
same,Potency,[2],inactive
same,Potency,[3],inactive
same,Potency,[4],inactive
same,outcome,[5],inactive
same,Potency,[6],inactive
same,outcome,[7],inactive
same,Potency,[8],inactive
O=C(O)Cc1cc(I)c(Oc2ccc(O)c(I)c2)c(I)c1,Potency,[1],inactive
same,Potency,[3],inactive
same,Potency,[4],inactive
same,outcome,[5],inactive
same,Potency,[9],inactive
same,outcome,[7],inactive
CCCCCOC(=O)COc1cc(N2C(=O)C3=C(CCCC3)C2=O)c(F)cc1Cl,Potency,[1],inactive
same,Potency,[2],inactive
same,outcome,[5],inactive
same,Potency,[6],inactive
same,Potency,[9],inactive
same,outcome,[7],inactive
same,Potency,[8],inactive
CCCCOC(=O)/C=C\C(=O)OCCCC,Potency,[1],inactive
same,Potency,[2],inactive
same,Potency,[4],inactive
same,outcome,[5],inactive
same,outcome,[7],inactive
same,Potency,[8],inactive
Cn1c(NCCN(CCO)CCCc2ccc([N+](=O)[O-])cc2)cc(=O)n(C)c1=O,Potency,[1],inactive
same,Potency,[3],inactive
same,Potency,[4],inactive
same,outcome,[5],inactive
same,Potency,[6],inactive
same,outcome,[7],inactive
same,Potency,[8],inactive
Cc1cccc(Oc2ccccc2)c1,Potency,[1],inactive
same,Potency,[2],66.8 µM (active)
same,Potency,[4],inactive
same,outcome,[5],inactive
same,Potency,[9],inactive
same,outcome,[7],inactive
same,Potency,[8],inactive
CC(C)NCC(O)COc1ccc(CC(N)=O)cc1 (centres undefined),Potency,[1],inactive
same,Potency,[2],inactive
same,outcome,[5],inactive
same,Potency,[6],inactive
same,Potency,[9],inactive
same,outcome,[7],inactive
same,Potency,[8],inactive
COc1ccc([C@@H]2Sc3ccccc3N(CCN(C)C)C(=O)[C@@H]2OC(C)=O)cc1,Potency,[1],inactive
same,Potency,[3],inactive
same,Potency,[4],inactive
same,outcome,[5],inactive
same,Potency,[6],inactive
same,Potency,[9],inactive
same,outcome,[7],inactive
same,Potency,[8],inactive
O=c1[nH]cnc2ccccc12,Potency,[1],inactive
same,Potency,[2],inactive
same,outcome,[5],inactive
same,Potency,[6],inactive
same,Potency,[9],inactive
same,outcome,[7],inactive
same,Potency,[8],inactive
CN1CCC[C@@H]1c1cccnc1,Potency,[1],inactive
same,Potency,[3],inactive
same,Potency,[4],inactive
same,outcome,[5],inactive
same,Potency,[6],inactive
same,Potency,[9],inactive
same,outcome,[7],inactive
same,Potency,[8],inactive
Cc1ccc(C(C)c2ccc(C)c(C)c2)cc1C,Potency,[1],inactive
same,Potency,[2],inactive
same,outcome,[5],inactive
same,Potency,[6],inactive
same,Potency,[9],inactive
same,outcome,[7],inactive
same,Potency,[8],inactive
O=C(c1ccc(O)cc1)c1ccc(O)cc1,Potency,[1],inactive
same,Potency,[2],inactive
same,outcome,[5],inactive
same,outcome,[7],inactive
CCCCOc1ccc(CC(=O)NO)cc1,Potency,[1],inactive
same,Potency,[3],inactive
same,Potency,[4],inactive
same,outcome,[5],inactive
same,outcome,[7],inactive
Oc1ccc(Sc2ccc(O)cc2)cc1,Potency,[1],inactive
same,Potency,[2],inactive
same,outcome,[5],inactive
same,Potency,[6],inactive
same,Potency,[9],inactive
same,outcome,[7],inactive
same,Potency,[8],20.3 µM (active)
CCN(CCO)CCCC(C)Nc1ccnc2cc(Cl)ccc12 (centres undefined),"viability change, negative = cytotoxic",[1],-0.563% [at 8.39 µM]
same,Potency,[3],inactive
same,"activity change, negative = inhibition",[4],16.3% [at 8.39 µM]
same,"activity change, negative = cytotoxicity",[5],0.62% [at 8.39 µM]
same,"viability change, negative = cytotoxic",[6],-3.56% [at 8.39 µM]
same,activity change,[7],0.0324% [at 8.39 µM]
same,"activity change, negative = inhibition",[8],5.56% [at 8.39 µM]
CCC(=O)OC(C)(C)C1CC=C(C)CC1 (centres undefined),Potency,[1],inactive
same,Potency,[2],inactive
same,outcome,[5],inactive
same,Potency,[6],inactive
same,Potency,[9],inactive
same,outcome,[7],inactive
same,Potency,[8],inactive
O=S1(=O)c2cccc3cccc(c23)N1CCCN1CCN(c2ccc(F)cc2)CC1,Potency,[1],inactive
same,Potency,[3],inactive
same,Potency,[4],inactive
same,outcome,[5],inactive
same,Potency,[6],inactive
same,Potency,[9],inactive
same,outcome,[7],inactive
NC[C@H]1O[C@H](O[C@H]2[C@H](O)[C@@H](O[C@H]3O[C@H](CO)[C@@H](O)[C@H](N)[C@H]3O)[C@H](N)C[C@@H]2N)[C@H](O)[C@@H](O)[C@@H]1O,"viability change, negative = cytotoxic",[1],1.3% [at 8.39 µM]
same,Potency,[3],inactive
same,"activity change, negative = cytotoxicity",[5],2.31% [at 8.39 µM]
same,"viability change, negative = cytotoxic",[6],-24.3% [at 8.39 µM]
same,activity change,[7],1.6% [at 8.39 µM]
same,"activity change, negative = inhibition",[8],-24.7% [at 8.39 µM]
CC(Cc1cccc(C(F)(F)F)c1)NCCOC(=O)c1ccccc1 (centres undefined),Potency,[1],inactive
same,Potency,[3],inactive
same,outcome,[5],inactive
same,Potency,[6],inactive
same,outcome,[7],inactive
CN(C(=O)CCCOc1ccc2[nH]c(=O)ccc2c1)C1CCCCC1,Potency,[1],inactive
same,Potency,[3],inactive
same,outcome,[5],inactive
same,Potency,[6],inactive
same,Potency,[9],inactive
same,outcome,[7],inactive
Cc1ccccn1,Potency,[1],inactive
same,Potency,[3],inactive
same,outcome,[5],inactive
same,Potency,[6],inactive
same,Potency,[9],inactive
same,outcome,[7],inactive
same,Potency,[8],inactive
Cc1cc(CC(=O)O)c(C)n1-c1ccc(Cl)cc1,Potency,[1],inactive
same,Potency,[3],inactive
same,Potency,[4],inactive
same,outcome,[5],inactive
same,outcome,[7],inactive
COc1ccccc1OC(=O)Oc1ccccc1OC,Potency,[1],inactive
same,Potency,[3],inactive
same,outcome,[5],inactive
same,Potency,[6],inactive
same,Potency,[9],inactive
same,outcome,[7],inactive
same,Potency,[8],inactive
CCCCCc1ccc(N)cc1,Potency,[1],inactive
same,Potency,[2],inactive
same,outcome,[5],inactive
same,Potency,[6],inactive
same,outcome,[7],inactive
CNS(=O)(=O)Cc1ccc2[nH]cc(CCN(C)C)c2c1,Potency,[1],inactive
same,Potency,[3],inactive
same,Potency,[4],inactive
same,outcome,[5],inactive
same,Potency,[6],inactive
same,Potency,[9],inactive
same,outcome,[7],inactive
same,Potency,[8],inactive
Cn1sccc1=O,Potency,[1],inactive
same,Potency,[2],inactive
same,outcome,[5],inactive
same,Potency,[9],27.3 µM (active)
same,outcome,[7],inactive
CCCC(C)C,Potency,[1],inactive
same,Potency,[2],inactive
same,outcome,[5],inactive
same,Potency,[6],inactive
same,Potency,[9],inactive
same,outcome,[7],inactive
same,Potency,[8],inactive
O=C1[C@H](CC[C@H](O)c2ccc(F)cc2)[C@@H](c2ccc(O)cc2)N1c1ccc(F)cc1,Potency,[1],inactive
same,Potency,[3],inactive
same,Potency,[4],inactive
same,outcome,[5],inactive
same,Potency,[6],inactive
same,Potency,[9],inactive
same,outcome,[7],inactive
same,Potency,[8],inactive
CN1CCC(=C2c3ccccc3C=Cc3ccccc32)CC1,Potency,[1],inactive
same,Potency,[3],inactive
same,Potency,[4],inactive
same,outcome,[5],inactive
same,Potency,[6],inactive
same,Potency,[9],inactive
same,outcome,[7],inactive
same,Potency,[8],0.335 µM (active)
Nc1nc(N)c(-c2ccccc2)s1,Potency,[1],inactive
same,Potency,[3],inactive
same,Potency,[4],inactive
same,outcome,[5],inactive
same,Potency,[6],inactive
same,outcome,[7],inactive
Cc1ccc2c(ccc3ccccc32)c1,Potency,[1],inactive
same,Potency,[2],inactive
same,Potency,[4],inactive
same,outcome,[5],inactive
same,outcome,[7],inactive
same,Potency,[8],inactive
